Results published in PubChem BioAssay.
Values joined by “and” are separate entries in the source; they are usually repeats but may differ in a detail not shown here. Equal entries are not always repeated. For some assays here: Results with a measured potency or affinity are listed apart. Active and inactive are the calls of the source. Unless noted, how the calls were made is not given here.

Key:
[1] = polyglutamine-triggered caspase-3 activation inhibitors, cell-based (AID 1583); settings: polyglutamine-induced caspase-3 activation, cell assay; stronger effect = higher value;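 tested at 10 µM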
[2] = suppressors of polyQ aggregation in yeast, 75Q-TubU reporter (AID 1593); settings: Yeast 75Q polyglutamine aggregation reporter
[3] = rescue of polyQ-huntingtin neuronal dysfunction in worms, whole organism, C. elegans mechanosensory neurons, N-terminal huntingtin (AID 1599); settings: touch response, stronger effect = higher value
[4] = inhibitors of mitochondrial cytochrome c release, biochemical, purified mitochondria (AID 1603); settings: stronger effect = lower value;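 further: mouse liver mitochondria challenged with calcium chloride; signal normalized to the plate average as 100%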
[5] = inhibitors of polyQ protein aggregation (AID 1604); settings: polyglutamine-induced protein aggregation inhibition assay; stronger effect = higher value; tested at 2.5 µM
[6] = enhancers of glutamate uptake in motor neurons, MN-1 cell line (AID 1612); settings: MN-1 motor neuron cells, stronger effect = higher value;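 further: tested at 1 µM final; 0% = mean of DMSO vehicle wells on each plate; positive means more glutamate uptake than control and negative means less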
[7] = suppressors of polyglutamine aggregation in yeast, 75Q-TubH (AID 1616); settings: S. cerevisiae 75Q-TubH polyglutamine aggregation suppression; stronger effect = higher value
[8] = liver-stage malaria parasite growth inhibition, primary screen, cell-based, HepG2, luciferase luminescence, HepG2 viability (AID 624349; in the data active means parasite load remaining mostly below about 12%, no sharp cut-off; inactive means mostly above about 10%;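 further: 100% = mean of DMSO negative control wells on the same plate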); settings: P. berghei liver stage in HepG2, luciferase luminescence, concentration not given here; parasite load remaining: stronger effect = lower value; viability: measured here: HepG2 viability without parasites
[9] = target: 6-phosphogluconate dehydrogenase, decarboxylating (Homo sapiens) (UniProt P52209); assay: 6PGD enzyme inhibitors, primary screen, biochemical, human, recombinant enzyme, NADPH absorbance (AID 1159550;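 active means at least 20% inhibition of 6-phosphogluconate dehydrogenase activity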); settings: recombinant 6PGD, NADPH absorbance 341 nm; at 10 µM; stronger effect = higher value
[10] = differential killing of epithelial or mesenchymal cells, primary screen, imaging, PC-3E GFP, TEM4-18 mCherry, co-culture (AID 1345086;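 active means compounds killing one labelled cell type while sparing the other, by normalised counts and ratio limits, not self-fluorescent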;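 on all read-outs here: cells exposed to compound for 72 h before imaging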;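 on red/green cell ratio (normalised): normalised mesenchymal count divided by normalised epithelial count so high means epithelial killing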); settings: imaging cell counts, at 1 µM; for red/green cell ratio (normalised): actives lie on both sides
[11] = tested on: Aerobactin synthetase IucA (Klebsiella pneumoniae hvKP1); assay: Biochemical IucA enzyme inhibition primary screen of the Spectrum library (AID 1346200); settings: malachite green pyrophosphate, A620, at 8 µM, stronger effect = lower value;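 further: 100% = wells without compound and 0% = wells lacking enzyme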
[12] = sensitizers of A549 cells to miR-34 induction, primary screen, imaging, A549 dox-inducible miR-34, nuclei and caspase counts (AID 1347080;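 active means compounds whose cell count with miR-34 switched on is under 0.7 times the count with it off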); settings: A549 miR-34 inducible, Hoechst nuclei count, 48 h
[13] = survival rescue of mitochondrial mutant cells in low glucose, primary screen, MELAS cybrids, Rieske KO mouse fibroblasts, CellTiter-Glo (AID 1508586;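 active means mean z-score across replicates of 1.96 or higher in either the MELAS or the Rieske mutant cell line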;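 further: z relative to plate mean and SD of compound and empty wells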)
[14] = target: NAD(+) hydrolase SARM1 (Homo sapiens) (UniProt Q6SZW1); assay: SARM1 TIR NADase inhibitors, cell lysate, NAD-Glo luminescence (AID 1508614;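 active means compound whose remaining NAD level is above about 45 nM, limit read from the data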); settings: SAM-TIR HEK293T lysate NADase, at 1 µM, stronger effect = higher value
[15] = target: Mitogen-activated protein kinase 7 (Homo sapiens) (UniProt Q13164); assay: ERK5 transactivation activators in reporter cells, primary screen, cell-based, HTS (AID 1508626;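 active means luciferase signal above three times the same-plate solvent-only control wells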;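 further: luciferase driven by Gal4-ERK5 fusion binding five Gal4 sites before minimal TATA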); settings: HeLa Gal4-ERK5 transactivation, 18 h, at 5 µM, stronger effect = higher value
[16] = reducers of polyQ inclusions in PC12 cells, cell-based, NGF-treated PC12, GFPQ80 (AID 1614); settings: PC12 NGF-treated GFP-polyQ80 inclusion reduction;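 further: lower means fewer inclusions and 0 means no inclusions at all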
[17] = circadian clock period modulators, cell-based, LOPAC library, luminescence reporter (AID 2774); settings: circadian reporter cells, at 7 µM, actives lie on both sides;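 further: values are relative to mean of DMSO wells on each plate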
[18] = tested on: Hepatitis C virus NS3 helicase; assay: HCV NS3 helicase inhibitors, primary screen, biochemical, fluorescence polarization, LOPAC1280 library (AID 687035; in the data active means inhibition above about 37%); settings: Purified HCV NS3 helicase, Cy5-dT15 ssDNA binding fluorescence polarization; stronger effect = higher value; concentration not given here
[19] = viability rescue of complex I mutant cybrids, primary screen, cell-based, galactose medium, ATP luminescence (AID 1645843;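 active means z-score of at least 1.8 in each of two replicates, scored against plate mean and spread of sample wells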;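 further: positive z means more ATP and so rescue of galactose-driven cybrid death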); settings: complex I mutant cybrid cells, 72 h, stronger effect = higher value
[20] = hESC survival regulators, cell-based (AID 493140); settings: human embryonic stem cell survival screen; stronger effect = higher value;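 further: cells exposed to compounds for four days before counting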
[21] = measured here: epithelial PC-3E GFP cell survival
[22] = measured here: mesenchymal TEM4-18 mCherry cell survival
[23] = measured here: relative caspase fold change +Dox/-Dox
[24] = measured here: total cells with miR-34 induction, stronger effect = lower value
[25] = measured here: total cells without miR-34 induction
[26] = MELAS cybrid survival, CellTiter-Glo 48 h, stronger effect = higher value
[27] = Rieske KO mouse fibroblast survival, CellTiter-Glo 72 h

Chain of NAD(+) hydrolase SARM1 (Homo sapiens) (Q6SZW1 whole entry, looked up, the tested form may be a part): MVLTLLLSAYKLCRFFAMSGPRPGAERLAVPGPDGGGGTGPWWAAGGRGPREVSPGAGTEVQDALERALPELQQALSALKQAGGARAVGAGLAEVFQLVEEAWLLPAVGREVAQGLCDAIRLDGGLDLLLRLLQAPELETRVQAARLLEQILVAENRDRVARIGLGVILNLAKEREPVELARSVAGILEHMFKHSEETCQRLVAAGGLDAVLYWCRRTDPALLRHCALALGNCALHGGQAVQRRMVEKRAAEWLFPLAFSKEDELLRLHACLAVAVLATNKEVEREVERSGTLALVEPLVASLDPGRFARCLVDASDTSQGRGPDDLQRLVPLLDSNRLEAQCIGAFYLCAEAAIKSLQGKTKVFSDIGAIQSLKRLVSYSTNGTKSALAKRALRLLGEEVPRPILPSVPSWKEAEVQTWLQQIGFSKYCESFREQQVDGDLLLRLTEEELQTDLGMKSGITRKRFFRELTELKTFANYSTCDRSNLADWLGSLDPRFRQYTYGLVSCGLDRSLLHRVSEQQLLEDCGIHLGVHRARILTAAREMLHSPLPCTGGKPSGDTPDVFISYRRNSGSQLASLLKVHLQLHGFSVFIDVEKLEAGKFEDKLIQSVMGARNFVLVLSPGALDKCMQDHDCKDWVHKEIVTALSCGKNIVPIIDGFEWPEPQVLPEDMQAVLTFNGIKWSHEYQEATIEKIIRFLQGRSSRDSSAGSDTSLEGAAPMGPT
Chain of 6-phosphogluconate dehydrogenase, decarboxylating (Homo sapiens) (P52209 whole entry, looked up): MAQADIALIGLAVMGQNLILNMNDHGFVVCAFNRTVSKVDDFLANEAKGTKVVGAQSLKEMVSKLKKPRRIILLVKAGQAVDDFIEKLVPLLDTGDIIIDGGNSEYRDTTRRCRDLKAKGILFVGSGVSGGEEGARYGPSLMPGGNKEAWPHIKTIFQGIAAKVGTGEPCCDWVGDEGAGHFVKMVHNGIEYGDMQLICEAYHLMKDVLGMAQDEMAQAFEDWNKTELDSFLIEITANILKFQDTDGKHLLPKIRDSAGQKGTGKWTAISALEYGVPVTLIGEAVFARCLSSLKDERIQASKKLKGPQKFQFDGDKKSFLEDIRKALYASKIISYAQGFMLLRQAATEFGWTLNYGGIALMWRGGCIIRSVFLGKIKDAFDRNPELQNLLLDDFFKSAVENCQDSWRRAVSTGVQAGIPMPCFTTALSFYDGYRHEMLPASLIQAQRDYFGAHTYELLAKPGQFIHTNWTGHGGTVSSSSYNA
Chain of Mitogen-activated protein kinase 7 (Homo sapiens) (Q13164 whole entry, looked up, the tested form may be a part): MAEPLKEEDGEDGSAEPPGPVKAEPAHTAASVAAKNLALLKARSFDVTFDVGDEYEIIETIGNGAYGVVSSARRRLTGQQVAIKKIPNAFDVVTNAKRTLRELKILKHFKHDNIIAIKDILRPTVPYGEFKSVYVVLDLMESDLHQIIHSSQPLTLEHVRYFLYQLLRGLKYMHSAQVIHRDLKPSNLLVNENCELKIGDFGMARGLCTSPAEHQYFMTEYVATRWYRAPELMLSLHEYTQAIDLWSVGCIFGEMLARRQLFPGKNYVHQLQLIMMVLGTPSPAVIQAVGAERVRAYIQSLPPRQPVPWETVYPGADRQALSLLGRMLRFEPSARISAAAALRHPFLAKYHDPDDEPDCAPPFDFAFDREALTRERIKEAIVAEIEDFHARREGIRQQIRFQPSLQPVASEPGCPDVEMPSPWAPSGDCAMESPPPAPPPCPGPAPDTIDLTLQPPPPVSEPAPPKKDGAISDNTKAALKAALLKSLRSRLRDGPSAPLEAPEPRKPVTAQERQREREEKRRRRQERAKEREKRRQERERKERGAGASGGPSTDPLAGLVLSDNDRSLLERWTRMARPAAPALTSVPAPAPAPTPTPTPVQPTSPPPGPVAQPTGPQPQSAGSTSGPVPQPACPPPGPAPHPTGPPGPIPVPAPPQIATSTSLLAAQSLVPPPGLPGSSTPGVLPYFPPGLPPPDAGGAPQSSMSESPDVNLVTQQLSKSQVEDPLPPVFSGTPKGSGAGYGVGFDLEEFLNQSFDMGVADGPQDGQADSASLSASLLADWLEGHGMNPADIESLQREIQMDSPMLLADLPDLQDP

For CCCCCCCCCCCCCCCC[n+]1ccccc1, the inhibition [1] was 55.6%, the score [2] was -0.08 and the rescue above control [3] was 0. It also gave a cytochrome c release ratio [4] of 3.74, an inhibition of aggregation [5] of 52.2% and a glutamate uptake change [6] of -18.1%. The aggregation suppression score [7] was -0.00459, the parasite load remaining [8] was -0.13% (inactive) and -0.08% (inactive) and the viability [8] was 14.3% and 4.9%. For the same compound, the inhibition [9] was 10.7% (inactive), the red/green cell ratio (normalised) [10] was 0.76 (inactive) and the normalised cell number [10, 21] was 0.52. The normalised cell number [10, 22] was 0.4, the activity remaining [11] was 111% (inactive) and the fold change ([12]; stronger effect = lower value) was 0.867 (inactive) and 0.767 (inactive). For the same compound, the fold change [12, 23] was 1.06 and 4.42, the cell count [12, 24] was 1850 and 1610 and the cell count [12, 25] was 2130 and 2090. For the same compound, the z-score [13, 26] was -0.367 (inactive), the z-score [13, 27] was -0.303 and the remaining NAD [14] was 10 nM (inactive). For the same compound, the luciferase signal [15] was 96 AU (inactive).
With S=C=NCc1ccccc1 the parasite load remaining [8] was 45.7% (inactive), the viability [8] was 72.2% and the inhibition [9] was -1.63% (inactive). For the same compound, the red/green cell ratio (normalised) [10] was 0.83 (inactive), the normalised cell number [10, 21] was 1.15 and the normalised cell number [10, 22] was 0.95. The activity remaining [11] was 83.8% (inactive), the remaining NAD [14] was 10 nM (inactive) and the luciferase signal [15] was 168 AU (active).
For CC1=C(O)C(=O)C=C2C1=CC=C1[C@@]2(C)CC[C@@]2(C)[C@@H]3C[C@](C)(C(=O)O)CC[C@]3(C)CC[C@]12C, the inhibition [9] was -29.5% (inactive), the red/green cell ratio (normalised) [10] was 0.62 (inactive) and the normalised cell number [10, 21] was 0.09. The normalised cell number [10, 22] was 0.05, the activity remaining [11] was 122% (inactive) and the fold change ([12]; stronger effect = lower value) was 0.911 (inactive). For the same compound, the fold change [12, 23] was 1.02, the cell count [12, 24] was 948 and the cell count [12, 25] was 1040. For the same compound, the luciferase signal [15] was 360 AU (inactive).
In the case of CC(=O)CC1CCCCN1 (centres undefined), the inhibition [9] is reported as 16.3% (inactive), the red/green cell ratio (normalised) ([10]; counts scaled to control wells, 1 = unselective) is reported as 1.09 (inactive) and the normalised cell number [10, 21] is reported as 0.99. The normalised cell number [10, 22] was 1.09, the activity remaining [11] was 107% (inactive) and the luciferase signal [15] was 48 AU (inactive).
In the case of NC(N)=NOCC[C@H](N)C(=O)O, the inhibition [1] is reported as 10.5%, the score [2] is reported as 1.23 and the rescue above control [3] is reported as -6.04. It also gave a cytochrome c release ratio [4] of 1.27, an inhibition of aggregation [5] of 85.9% and a glutamate uptake change [6] of 11.4%. For the same compound, the inclusion score [16] was 2, the aggregation suppression score [7] was 1.39 and the period change [17] was -0.04 h (inactive). For the same compound, the parasite load remaining [8] was 114% (inactive) and 105% (inactive), the viability [8] was 112% and 68.7% and the inhibition [18] was 2% (inactive). The inhibition [9] was 12.8% (inactive), the red/green cell ratio (normalised) [10] was 1.04 (inactive) and the normalised cell number [10, 21] was 0.91. The normalised cell number [10, 22] was 0.95, the activity remaining [11] was 113% (inactive) and the fold change ([12]; stronger effect = lower value) was 1.01 (inactive). The fold change ([12]; stronger effect = lower value, cell number ratio, induced over uninduced) was 0.827 (inactive), the fold change [12, 23] was 1.39 and 1.69 and the cell count [12, 24] was 9120 and 8920. The cell count [12, 25] was 8990 and 10800, the luciferase signal [15] was 84 AU (inactive) and the z-score [19] was 0.085 (inactive).
With N[C@H](CO)Cc1ccccc1 the inhibition [9] was 1.18% (inactive), the red/green cell ratio (normalised) [10] was 1 (inactive) and the normalised cell number [10, 21] was 1.16. For the same compound, the normalised cell number [10, 22] was 1.17 and the activity remaining [11] was 102% (inactive).
For COc1cc(OC)c(OC)cc1C=O, the parasite load remaining [8] was 70.8% (inactive), the viability [8] was 91.7% and the inhibition [9] was -2.13% (inactive). The red/green cell ratio (normalised) [10] was 1.04 (inactive), the normalised cell number [10, 21] was 1.13 and the normalised cell number [10, 22] was 1.18. For the same compound, the activity remaining [11] was 109% (inactive), the fold change ([12]; stronger effect = lower value) was 0.932 (inactive) and the fold change [12, 23] was 0.878. The cell count [12, 24] was 9380, the cell count [12, 25] was 10100 and the z-score [13, 26] was -0.272 (inactive). For the same compound, the z-score [13, 27] was 0.673 and the luciferase signal [15] was 156 AU (inactive).
With O=C1C=CC(=O)c2c(O)cccc21 the inhibition [1] was -40.3%, the score [2] was 0.54 and the rescue above control [3] was 2.83. It also gave a cytochrome c release ratio [4] of 0.82, an inhibition of aggregation [5] of 100% and a glutamate uptake change [6] of 42.9%. For the same compound, the aggregation suppression score [7] was 0.876, the inhibition [9] was -2.17% (inactive) and the red/green cell ratio (normalised) [10] was 0.98 (inactive). For the same compound, the normalised cell number [10, 21] was 1.05, the normalised cell number [10, 22] was 1.03 and the activity remaining [11] was 127% (inactive). For the same compound, the fold change ([12]; stronger effect = lower value) was 0.989 (inactive), the fold change [12, 23] was 0.796 and the cell count [12, 24] was 2420. For the same compound, the cell count [12, 25] was 2440 and the luciferase signal [15] was 52 AU (inactive).
With CNC(C)C(O)c1ccccc1 (centres undefined) the inhibition [1] was 28.1% and 10.2%, the score [2] was 0.95 and 1.05 and the rescue above control [3] was -2.36 and -10.7. For the same compound, the cytochrome c release ratio [4] was 1.45 and 0.98, the inhibition of aggregation [5] was 84.6% and 51.5% and the glutamate uptake change [6] was -17.5% and 6.9%. The inclusion score [16] was 2, the aggregation suppression score [7] was 1.13 and 1.02 and the parasite load remaining [8] was 90.9% (inactive) and 53.2% (inactive). For the same compound, the viability [8] was 77.9% and 114%, the inhibition [9] was -20.1% (inactive) and the red/green cell ratio (normalised) [10] was 0.97 (inactive). For the same compound, the normalised cell number [10, 21] was 1.05, the normalised cell number [10, 22] was 1.03 and the activity remaining [11] was 81.5% (inactive). For the same compound, the fold change ([12]; stronger effect = lower value) was 0.894 (inactive), the fold change [12, 23] was 2.97 and the cell count [12, 24] was 10800. The cell count [12, 25] was 12100, the remaining NAD [14] was 10 nM (inactive) and the luciferase signal [15] was 24 AU (inactive).
C=CCC1(C(C)CCC)C(=O)N=C(S)NC1=O (centres undefined) showed an inhibition [1] of 1.58%, a score [2] of 1.49 and a rescue above control [3] of 6.87. The cytochrome c release ratio [4] was 0.94, the inhibition of aggregation [5] was 42.9% and the glutamate uptake change [6] was 8.72%. The inclusion score [16] was 2, the aggregation suppression score [7] was 1.19 and the parasite load remaining [8] was 21.5% (inactive). For the same compound, the viability [8] was 101%, the inhibition [9] was 2.84% (inactive) and the red/green cell ratio (normalised) [10] was 1.3 (inactive). The normalised cell number [10, 21] was 0.79, the normalised cell number [10, 22] was 1.03 and the activity remaining [11] was 110% (inactive). For the same compound, the fold change ([12]; stronger effect = lower value) was 0.918 (inactive), the fold change [12, 23] was 2.58 and the cell count [12, 24] was 11400. The cell count [12, 25] was 12400, the remaining NAD [14] was 10 nM (inactive) and the luciferase signal [15] was 84 AU (inactive).
For COc1cc2c(cc1-c1cc3cc4ccoc4cc3oc1=O)OCO2, the inhibition [9] was 0.213% (inactive), the red/green cell ratio (normalised) [10] was 0.88 (inactive) and the normalised cell number [10, 21] was 0.99. For the same compound, the normalised cell number [10, 22] was 0.87, the activity remaining [11] was 113% (inactive) and the luciferase signal [15] was 44 AU (inactive).
OC1CCCCC1N1CCC(c2ccccc2)CC1 (centres undefined) showed an inhibition [1] of -2.9%, a score [2] of 1.36 and a rescue above control [3] of 12.8. It also gave a cytochrome c release ratio [4] of 1.15, an inhibition of aggregation [5] of 57.4% and a glutamate uptake change [6] of -9.45%. The inclusion score [16] was 2, the aggregation suppression score [7] was 1.46 and the period change [17] was 0.065 h (inactive). The survival [20] was 2.42 (inactive), the parasite load remaining [8] was 122% (inactive) and 70.2% (inactive) and the viability [8] was 88.2% and 106%. The inhibition [18] was -4% (inactive), the inhibition [9] was 1.03% (inactive) and the red/green cell ratio (normalised) [10] was 0.98 (inactive). The normalised cell number [10, 21] was 1.07, the normalised cell number [10, 22] was 1.05 and the activity remaining [11] was 87.4% (inactive). For the same compound, the fold change ([12]; stronger effect = lower value) was 0.987 (inactive) and 1.03 (inactive) and 0.84 (inactive), the fold change [12, 23] was 1.87 and 1.57 and 4 and the cell count [12, 24] was 10100 and 9780 and 10400. The cell count [12, 25] was 10200 and 9480 and 12300, the luciferase signal [15] was 60 AU (inactive) and the z-score [19] was 0.03 (inactive) and 0.65 (inactive).
